Experiments:
Experiment in all cases: PBM binding z-score (relative to random genomic background probes); higher = stronger binding; sequences stand for … in GC…GCGATTGACAGCGTAGAATGAAGG
[1] = system: FXR:RXRa (NR concentration 270 nM, RXRa partner concentration 90 nM)
In short: (§1)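 Binding buffer was PBS pH 7.4 with 2% milk, 0.02% Triton X-100, 1 mM DTT, 0.2 mg/mL BSA and 0.4 mg/ml salmon testes DNA. In it, ligand-free nuclear receptor dimers were incubated 1 h on custom Agilent 4×180K protein-binding microarrays carrying double-stranded probes. Antibodies against each partner (one per run) detected binding, and z-scores were calculated against random background probes after regression normalization of scanned fluorescence.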

[2] = system: LXRa:RXRa (NR concentration 270 nM, RXRa partner concentration 90 nM)
In short: as §1

[3] = system: LXRa homodimer (NR concentration 270 nM)
In short: as §1

[4] = system: LXRb:RXRa (NR concentration 270 nM, RXRa partner concentration 90 nM)
In short: as §1

[5] = system: LXRb homodimer (NR concentration 270 nM)
In short: as §1

[6] = system: PPARa:RXRa (NR concentration 270 nM, RXRa partner concentration 90 nM)
In short: as §1

[7] = system: PPARg:RXRa (NR concentration 180 nM, RXRa partner concentration 90 nM)
In short: as §1

[8] = system: PPARg:RXRa 270nM:90nM, anti-RXR (NR concentration 270 nM, RXRa partner concentration 90 nM)
In short: as §1

[9] = system: PPARg:RXRa 30nM:10nM, anti-RXR (NR concentration 30 nM, RXRa partner concentration 10 nM)
In short: as §1

[10] = system: PPARg:RXRa 90nM:30nM, anti-RXR (NR concentration 90 nM, RXRa partner concentration 30 nM)
In short: as §1

[11] = system: PPARg:RXRa DBDmut IVT, anti-RXR (DBD mutation: RXRa K156A/R161A, NR concentration 270 nM, RXRa partner concentration 90 nM)
In short: as §1

[12] = system: PPARg:RXRa IVT, anti-PPARg (NR concentration 270 nM, RXRa partner concentration 90 nM)
In short: as §1

[13] = system: PPARg DBDmut:RXRa IVT, anti-PPARg (DBD mutation: PPARg1 K132A/R137A, NR concentration 270 nM, RXRa partner concentration 90 nM)
In short: as §1

[14] = system: PPARg DBDmut IVT, anti-PPARg (DBD mutation: PPARg1 K132A/R137A, NR concentration 270 nM)
In short: as §1

[15] = system: PPARg homodimer (NR concentration 180 nM)
In short: as §1

[16] = system: PXR:RXRa (NR concentration 270 nM, RXRa partner concentration 90 nM)
In short: as §1

[17] = system: PXR homodimer (NR concentration 270 nM)
In short: as §1

[18] = system: RARa:RXR (NR concentration 270 nM, RXRa partner concentration 90 nM)
In short: as §1

[19] = system: RARa homodimer (NR concentration 270 nM)
In short: as §1

[20] = system: RARb:RXRa (NR concentration 270 nM, RXRa partner concentration 90 nM)
In short: as §1

Row | Sequence | PBM binding z-score [1] | PBM binding z-score [2] | PBM binding z-score [3] | PBM binding z-score [4] | PBM binding z-score [5] | PBM binding z-score [6] | PBM binding z-score [7] | PBM binding z-score [8] | PBM binding z-score [9] | PBM binding z-score [10] | PBM binding z-score [11] | PBM binding z-score [12] | PBM binding z-score [13] | PBM binding z-score [14] | PBM binding z-score [15] | PBM binding z-score [16] | PBM binding z-score [17] | PBM binding z-score [18] | PBM binding z-score [19] | PBM binding z-score [20]
1 | TGAATGAGGTTATAAGATCAGTGAACGTTGCAAA | 1.18 | 1.34 | -0.254 | 1.17 | -0.0173 | 2.66 | 1.29 | 1.72 | 0.94 | 1.35 | 1.21 | 1.6 | 1.17 | 0.745 | 0.394 | 0.814 | 0.0458 | 1.62 | 0.171 | 1.25
2 | CCGACTGGGGCATAAGGTTAGCATAAGCCAGCCC | -0.404 | -0.371 | -0.738 | -0.254 | -1.19 | 1.04 | 1.7 | 2.32 | 0.353 | 1.83 | 3.03 | 2.86 | -1.39 | -1.75 | -0.109 | -0.447 | -0.542 | 0.115 | -0.345 | 1.12
3 | GCTGCTAGGTCAACTGATGGTCCGCTAAAGCTCG | 3.85 | 2.46 | 0.00165 | 1.92 | -0.00733 | 3.41 | 2.32 | 2.97 | 0.463 | 1.97 | 4.62 | 3.92 | -0.331 | -0.853 | 0.857 | 0.939 | -0.584 | 2.05 | -0.897 | 4.04
4 | CGTCATAGTTCAAGGTAACGTAACAGAAAGCAGC | 1.89 | 2.17 | 0.514 | 1.5 | 0.174 | 2.48 | 1.29 | 1.78 | 0.603 | 1.3 | 0.329 | 0.799 | 0.676 | 1.29 | 1.19 | 1.39 | 0.511 | 1.43 | 0.512 | 3.34
5 | GATTCAGGGTCAAGGCCAGAGTACGCGTATTGAT | 6.98 | 5.3 | 0.175 | 4.43 | 0.317 | 6.12 | 6.43 | 6.72 | 3.1 | 5.41 | 3.79 | 4.63 | 1.51 | 0.0606 | 3.59 | 4.81 | 0.452 | 5.58 | 0.724 | 4.92
6 | CAAACTAGGTCAAAGGTCAAAGTCGAGCCAACCA | 8.73 | 7.31 | 6.02 | 7.38 | 3.55 | 7.8 | 14 | 11.4 | 12.3 | 13.1 | 8.73 | 9.33 | 2.23 | 2.15 | 5.09 | 7.21 | 2.02 | 8.8 | 3.18 | 5.96
7 | TAGCCTAGGTCATTGCGCCAGTATAGTACGCATC | 4.86 | 3.69 | 1.05 | 2.41 | 0.632 | 3.48 | 2.25 | 2.49 | 0.591 | 1.63 | 1.65 | 2.83 | 1.15 | 0.064 | 1.7 | 1.89 | -0.0218 | 2.62 | -0.455 | 3.7
8 | TCTTGTAGATCAAATGTTAAGAAAGCCGAAGCCT | 0.704 | 0.517 | -0.184 | 0.216 | 0.123 | 1.15 | 1.12 | 3.42 | 3.84 | 3.61 | 2.21 | 0.573 | 0.744 | 0.647 | 0.284 | 0.199 | 0.012 | 0.519 | 0.868 | -0.134
9 | ATCGATAGGTCGTGAGGTGAGTATACAGAAAGGC | 1.25 | 1.3 | -0.0722 | 1.07 | 0.187 | 2.43 | 1.32 | 1.08 | 0.506 | 0.989 | -0.14 | 1.35 | 1 | 0.371 | 0.792 | 1 | 0.158 | 1.94 | 0.167 | 1.97
10 | TCTGCTAGGTCAGTTGGTCAGCTATCGAGCTGCC | 0.915 | 0.538 | -0.72 | 0.193 | 0.35 | 1.26 | 0.224 | 1.72 | 1.21 | 1.45 | 2.46 | 3.27 | 0.301 | 0.371 | 0.0545 | 0.289 | -0.818 | 0.544 | -1.27 | 3.39
11 | CAAACTGGGTCAAGAGGTCAAAGTCCGCTTCCCG | 6.73 | 6.26 | 5.68 | 5.53 | 1.32 | 6.47 | 9.59 | 8.33 | 7.11 | 8.47 | 7.83 | 8.28 | 2.26 | 1.72 | 5.48 | 6.28 | 2.74 | 7.7 | 1.96 | 5.29
12 | TCGAGTAGGTTAGTTGGGGCATTCAGCCAACATA | 0.131 | -0.106 | -0.363 | 0.412 | -0.31 | 0.49 | -0.334 | 0.635 | 0.877 | 0.623 | 2.05 | 1.73 | -0.651 | -0.228 | 0.105 | -0.283 | -0.15 | 0.117 | -0.0281 | 0.529
13 | CCCAGCAGGCCAGGGTCACTCAAGCATTTCGCTT | 2.03 | 1.48 | -0.513 | 1.61 | -0.79 | 2.8 | 0.0881 | 0.885 | -1.03 | 0.0104 | -0.567 | 0.512 | -1.55 | -1.26 | 0.406 | 2.46 | -0.562 | 3.22 | -0.754 | 2.62
14 | CAAACTAGGTCAAGAGGTCAAAGTACGCTTCCCG | 7.11 | 6.18 | 5.74 | 5.71 | 2.26 | 6.64 | 10 | 8.3 | 7.25 | 8.63 | 8.34 | 8.65 | 3.41 | 3.08 | 4.62 | 6.26 | 3.22 | 7.37 | 3.18 | 5.45
15 | ATATATAGGTTATCGGGTCATTCAGTTTGCGCAT | 3.94 | 3.78 | 2.66 | 3.46 | 2.07 | 5.17 | 7.65 | 6.52 | 4.09 | 6.01 | 7.55 | 7.39 | 3.48 | 3.64 | 4.29 | 3.91 | 8.17 | 4.26 | 3.1 | 2.96
